A selection follows.
aSyn UTR act – Activators working through SNCA 5'UTR binding (MLPCN). alpha-synuclein 5'UTR reporter, activators screen. 7.1% of 300,000 active. AID 1814. activity score, % (tested at 7.5 µM), hits read low; in the data active = activity score below about -60%
Active calls of the source: *.

Screening O=C(NC1CCCCCCC1)c1ccc(F)cc1 returned aSyn UTR act -197*.
`CN(C)c1ccc(N=C/C=C2\N(C)c3ccccc3C2(C)C)cc1` gave aSyn UTR act -114*.
CC(C)c1ccc(NC(=O)c2ccc(Br)o2)cc1 was read as aSyn UTR act -148*.
For N/C(=N\OC(=O)c1ccc2c(c1)OCO2)c1cccnc1 the results were aSyn UTR act -139*.
`N#C/C(C(=O)N1CCCCC1)=C1\Nc2ccccc2S1` gave aSyn UTR act -104*.
CC(/C=N\NC(=O)CN1CCN(Cc2ccccc2)CC1)=C\c1ccco1 was read as aSyn UTR act -94*.
`O=C(c1ccc(-c2ccccc2)cc1)N1CCCC1` gave aSyn UTR act -88*.
CCN(CC)CCCN(C(=O)c1cccs1)c1nc(-c2ccc(OC)cc2)cs1 was read as aSyn UTR act -101*.
For Cc1cccc(NS(=O)(=O)c2ccc(NC(=O)CN(c3cc([N+](=O)[O-])ccc3C)S(C)(=O)=O)cc2)c1 the results were aSyn UTR act 101.
N/C(=N\OC(=O)c1ccccc1Cl)c1cccnc1 was read as aSyn UTR act -168*.
Screening CCOC(=O)c1[nH]c2c(c1C)C(=O)CC(c1ccc(F)cc1)C2 (stereo not given) returned aSyn UTR act 59.
For CCOC(=O)c1c(C)n(-c2ccc(C)cc2)c2ccc(OCC(O)CNCC3CCCO3)cc12 (stereo not given) the results were aSyn UTR act 75.
COc1ccc(C(=O)N/N=C/c2c[nH]c3ccccc23)cc1 was read as aSyn UTR act -70*.
Screening CSc1ccc(-c2nnn(Cc3ccc(Br)cc3)n2)cc1 returned aSyn UTR act -74*.
Cn1cccc1/C=N/NC(=O)c1cc2ccccc2cc1O was read as aSyn UTR act -82*.
For CSc1ccc(/C=C/C(=O)NC(=O)c2ccccc2O)cc1 the results were aSyn UTR act -119*.
For CCOc1ccc2nc(NC(=O)c3cnccn3)sc2c1 the results were aSyn UTR act -127*.
`O=C(O)c1ccccc1N/N=C\c1ccnc2ccccc12` gave aSyn UTR act 76.
`Oc1cccc2ccc(/C=C/c3c(F)cccc3Cl)nc12` gave aSyn UTR act -114*.
CCC(C)(C)NC(=O)/C=C/c1cnc2ccccc2n1 was read as aSyn UTR act -122*.
Screening Cc1cccc(NC(=O)c2ccc3c(c2)CCN3S(C)(=O)=O)c1 returned aSyn UTR act -203*.
O=C(NCCCN1CCOCC1)c1cc(-c2ccccc2)on1 was read as aSyn UTR act -113*.
For N/C(Cc1ccc([N+](=O)[O-])cc1)=N\OC(=O)c1ccccc1F the results were aSyn UTR act -185*.
For O=C(CC(=O)Nc1ccccc1)Nc1ccccc1 the results were aSyn UTR act -69*.
Screening O=C(NC(=O)c1ccccc1O)c1ccc(C(F)(F)F)cc1 returned aSyn UTR act -69*.
O=C1N=C(N2CCCCC2)S/C1=C\c1ccc(Cl)cc1 was read as aSyn UTR act -150*.
Cc1ccc(C(=O)Nc2nnc(-c3ccncc3)o2)cc1 was read as aSyn UTR act -82*.
Screening COC(=O)c1ccccc1NC(=O)c1cc2ccccc2o1 returned aSyn UTR act -79*.
Screening O=C1C(Cl)=C(Nc2ccc3cn[nH]c3c2)C(=O)c2ccccc21 returned aSyn UTR act 100.
Screening O=C(CSc1nnc(-c2ccco2)n1Cc1ccccc1)c1ccccc1 returned aSyn UTR act -104*.
For O=C(Nc1ccccc1O)c1ccc(Cl)cc1 the results were aSyn UTR act -255*.
Screening CCOc1cccc2sc(N(CCCN(C)C)C(=O)c3ccc(S(=O)(=O)N(CC)Cc4ccccc4)cc3)nc12 returned aSyn UTR act 71.
O=C(Cc1cccs1)Nc1ccc(-c2nc3ccccc3[nH]2)cc1 was read as aSyn UTR act -263*.
Screening C/C(=N\OC(=O)c1ccc(F)cc1)c1sc(-c2ccccc2)nc1C returned aSyn UTR act -158*.
For O=C(CSc1nnc(-c2ccc(C(F)(F)F)cn2)o1)Nc1ccccc1Cl the results were aSyn UTR act -98*.
C=CCNc1nc(-c2ccc3c(c2)OCCO3)cs1 was read as aSyn UTR act -134*.
Screening O=C(NCc1ccccn1)Nc1ccc(Br)cc1Cl returned aSyn UTR act -72*.
Screening Cc1cc(C(=O)COC(=O)Cc2n[nH]c(=O)c3ccccc23)c(C)n1-c1ccc2c(c1)OCCO2 returned aSyn UTR act -100*.
`CC(C)(C)SCCNC(=O)/C=C/c1ccccc1` gave aSyn UTR act -113*.
CN(C)c1ccc(CNc2ncc(Br)cc2Br)cc1 was read as aSyn UTR act -98*.
COc1ccccc1NC(=O)c1c(O)c2ccccc2[nH]c1=O was read as aSyn UTR act -76*.
Screening Cn1ccnc1CN1CCCCC1C(=O)Nc1ccc(Oc2cccnc2)cc1 (stereo not given) returned aSyn UTR act -77*.
For COCn1c(-c2ccc(OC)c(OC)c2)nc2ccccc21 the results were aSyn UTR act -106*.
`O=C(Nc1cccc(-c2nnc(-c3ccccc3)o2)c1)C1CCCCC1` gave aSyn UTR act -105*.
Screening COc1cc(/C=C/C(=O)NC(=O)c2ccccc2O)ccc1O returned aSyn UTR act -161*.
For COc1ccccc1Nc1nc(C2(C)CCC(=O)O2)cs1 (stereo not given) the results were aSyn UTR act -106*.
For CCN(CC)S(=O)(=O)c1cc(C(=O)Oc2cccc(-c3cnc4ccccc4n3)c2)ccc1OC the results were aSyn UTR act -171*.
For N#C/C(=C\c1cccnc1)c1nc2c(s1)CCCC2 the results were aSyn UTR act -141*.
For COc1ccc(C(=O)Cn2cnc3ccccc3c2=O)cc1 the results were aSyn UTR act -146*.
`COc1cccc(Cn2c(-c3nonc3N)nc3ccccc32)c1` gave aSyn UTR act 96.
Screening S=C(NCc1ccccn1)Nc1ccccc1 returned aSyn UTR act -86*.
Screening COc1ccc(CNc2nc(-c3ccccc3)nn2C(=O)c2ccc([N+](=O)[O-])cc2)cc1 returned aSyn UTR act -120*.
COc1ccccc1/C=C/C(=O)c1ccc(NC(C)=O)cc1 was read as aSyn UTR act -205*.
Screening COc1ccc(/C=C/C(=O)c2ccccc2O)cc1 returned aSyn UTR act -233*.
For CC1(C)CC(=O)c2sc(NC(=O)c3ccccc3)nc2C1 the results were aSyn UTR act -78*.
For Nc1cccc(-c2nc3ccccc3[nH]2)c1 the results were aSyn UTR act -170*.
For O=C(Nc1nc(-c2nc3ccccc3s2)cs1)C1COc2ccccc2O1 (stereo not given) the results were aSyn UTR act -136*.
For Cc1cc(C(=O)Nc2ccc(Cl)cc2)c(C)n1-c1ccccc1 the results were aSyn UTR act 87.
Screening CC(=O)c1c(C)[nH]c(C(=O)Nc2cccc(S(=O)(=O)N(C)C)c2)c1C returned aSyn UTR act -153*.
For Cc1cc(C)cc(NS(=O)(=O)c2ccc(-c3cnc(C4CC4)o3)cc2)c1 the results were aSyn UTR act 93.
`Cc1ccc(S(=O)(=O)N2CCCC(C(=O)Nc3ccc(NC(=O)c4ccccn4)cc3)C2)cc1` (stereo not given) gave aSyn UTR act -74*.
O=c1oc2cc(Cl)ccc2n1CSc1nc2ccccc2s1 was read as aSyn UTR act -165*.
For Cc1nn(C)c(C(=O)NNC(=S)Nc2ccc(Cl)cc2)c1[N+](=O)[O-] the results were aSyn UTR act -71*.

From PubChem
